Laboratory results published in PubChem BioAssay (NCATS).
Several values for one entry are separate records, joined by “and”; a condition that tells them apart may be missing. Equal values may be shown once. Records with an inconclusive call do not appear. A call without a number means that no potency is given here. Activity calls are given as the source filed them. Unless noted, calls come from the whole dose curve.

Experiments:
[1] = target: Estrogen receptor (Homo sapiens) (UniProt P03372); assay: qHTS assay for small molecule antagonists of estrogen receptor alpha signaling (AID 588513; active = well fitted curve in the direction sought with a large enough effect in the signal ratio, with a control signal flat, not every such curve was filed as active; the % refers to the signal ratio)
Sequence of Estrogen receptor (Homo sapiens) (P03372 whole entry, looked up): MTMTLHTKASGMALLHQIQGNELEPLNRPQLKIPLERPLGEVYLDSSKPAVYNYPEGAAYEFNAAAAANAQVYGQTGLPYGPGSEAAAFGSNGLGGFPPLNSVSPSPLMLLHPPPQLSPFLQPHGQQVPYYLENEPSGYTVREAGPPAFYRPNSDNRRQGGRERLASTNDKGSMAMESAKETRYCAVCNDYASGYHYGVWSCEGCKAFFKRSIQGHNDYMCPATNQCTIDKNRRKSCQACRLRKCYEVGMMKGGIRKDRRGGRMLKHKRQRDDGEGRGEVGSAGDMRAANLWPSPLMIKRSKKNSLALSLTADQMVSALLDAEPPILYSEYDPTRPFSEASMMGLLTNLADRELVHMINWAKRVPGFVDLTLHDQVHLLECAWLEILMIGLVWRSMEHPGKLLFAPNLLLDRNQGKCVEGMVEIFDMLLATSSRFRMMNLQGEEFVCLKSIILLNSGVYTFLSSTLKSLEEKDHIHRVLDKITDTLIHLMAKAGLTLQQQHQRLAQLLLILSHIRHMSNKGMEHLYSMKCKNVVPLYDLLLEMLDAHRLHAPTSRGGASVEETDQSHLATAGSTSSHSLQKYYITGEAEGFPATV
Method in brief: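 Cells were plated at 5000/well and incubated 4 h at 37 C. Compounds were added as 1:2 dilution series, duplicates. 17-beta-estradiol (0.5nM final) was added for 18 h before CCF4 detection.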

[2] = target: Estrogen receptor (Homo sapiens) (UniProt P03372); assay: qHTS assay for small molecule agonists of estrogen receptor alpha signaling (AID 588514); note: nearly all actives have a fitted effect of over 70% in size
Method in brief: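 Efficacy is expressed against 20 nM 17-beta-estradiol (100%) and DMSO basal (0%); EC50 from Hill equation. Assay: beta-lactamase reporter in ER-alpha-UAS-bla HEK 293 cells, 18 h compound incubation, CCF4 detection.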

[3] = target: Glucocorticoid receptor (Homo sapiens) (UniProt P04150); assay: qHTS assay for small molecule agonists of glucocorticoid receptor signaling (AID 588532; active = well fitted curve in the direction sought with a large enough effect in the signal ratio, with a control signal flat; the % refers to the signal ratio); conditions: HeLa MMTV-bla, beta-lactamase ratio, agonist, 18 h; activation: stronger effect = higher value, percent of dexamethasone control, DMSO zero
Sequence of Glucocorticoid receptor (Homo sapiens) (P04150 whole entry, looked up): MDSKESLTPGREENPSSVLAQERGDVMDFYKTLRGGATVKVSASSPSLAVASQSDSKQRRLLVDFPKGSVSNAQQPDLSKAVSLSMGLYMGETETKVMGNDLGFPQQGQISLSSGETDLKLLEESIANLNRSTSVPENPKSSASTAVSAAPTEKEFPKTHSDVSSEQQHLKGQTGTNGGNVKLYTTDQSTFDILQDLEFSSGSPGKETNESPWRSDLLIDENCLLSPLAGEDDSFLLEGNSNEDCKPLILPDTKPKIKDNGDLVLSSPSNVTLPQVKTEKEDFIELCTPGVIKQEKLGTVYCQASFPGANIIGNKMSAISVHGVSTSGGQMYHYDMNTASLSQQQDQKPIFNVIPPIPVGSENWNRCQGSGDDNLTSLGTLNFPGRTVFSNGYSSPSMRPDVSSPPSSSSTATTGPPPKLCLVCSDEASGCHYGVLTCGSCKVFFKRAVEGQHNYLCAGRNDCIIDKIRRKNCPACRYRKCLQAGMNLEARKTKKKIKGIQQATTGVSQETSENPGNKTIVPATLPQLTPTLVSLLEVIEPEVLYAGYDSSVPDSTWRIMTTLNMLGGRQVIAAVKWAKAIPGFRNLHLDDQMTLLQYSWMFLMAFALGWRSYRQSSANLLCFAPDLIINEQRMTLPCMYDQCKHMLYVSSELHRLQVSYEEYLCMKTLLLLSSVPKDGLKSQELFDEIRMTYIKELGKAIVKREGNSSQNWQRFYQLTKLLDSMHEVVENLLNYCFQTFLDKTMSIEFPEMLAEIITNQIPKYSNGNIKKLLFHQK
Method in brief: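 MMTV-bla HeLa beta-lactamase reporter cells in 1% charcoal/dextran FBS medium, compounds up to 92 uM for 18 h at 37 C, CCF4 readout; normalized to 0.1 uM dexamethasone (100%), EC50 and efficacy from Hill fits.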

[4] = target: Peroxisome proliferator-activated receptor gamma (Homo sapiens) (UniProt P37231); assay: qHTS assay for small molecule agonists of peroxisome proliferator-activated receptor gamma signaling (AID 588536; active = well fitted curve in the direction sought with a large enough effect in the signal ratio, with a control signal flat, not every such curve was filed as active; the % refers to the signal ratio)
Sequence of Peroxisome proliferator-activated receptor gamma (Homo sapiens) (P37231 whole entry, looked up): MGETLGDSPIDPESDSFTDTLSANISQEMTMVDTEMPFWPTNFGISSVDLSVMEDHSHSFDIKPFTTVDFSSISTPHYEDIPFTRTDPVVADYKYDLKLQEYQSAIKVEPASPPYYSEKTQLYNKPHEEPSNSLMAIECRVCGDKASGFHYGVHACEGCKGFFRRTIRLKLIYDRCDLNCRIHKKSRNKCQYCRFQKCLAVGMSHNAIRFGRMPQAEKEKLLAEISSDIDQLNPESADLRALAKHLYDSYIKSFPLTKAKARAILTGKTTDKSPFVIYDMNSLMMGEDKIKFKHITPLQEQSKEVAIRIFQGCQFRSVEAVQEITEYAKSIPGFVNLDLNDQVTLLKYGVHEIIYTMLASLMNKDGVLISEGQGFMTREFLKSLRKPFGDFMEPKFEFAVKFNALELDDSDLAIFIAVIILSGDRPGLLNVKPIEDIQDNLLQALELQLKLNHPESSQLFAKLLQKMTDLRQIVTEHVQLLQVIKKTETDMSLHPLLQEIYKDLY
Method in brief: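 This is an agonist-mode beta-lactamase reporter assay in HEK293 PPAR-gamma-UAS-bla cells with 1% charcoal/dextran FBS. Compound titrations ran 16 h at 37 C before CCF4 detection. EC50 and efficacy are Hill fits scaled to 2 uM rosiglitazone (100%) and DMSO basal.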

[5] = target: Retinoic acid receptor RXR-alpha (Homo sapiens) (UniProt P19793); assay: qHTS assay for small molecule agonists of retinoid X receptor alpha signaling (AID 588544)
Sequence of Retinoic acid receptor RXR-alpha (Homo sapiens) (P19793 whole entry, looked up): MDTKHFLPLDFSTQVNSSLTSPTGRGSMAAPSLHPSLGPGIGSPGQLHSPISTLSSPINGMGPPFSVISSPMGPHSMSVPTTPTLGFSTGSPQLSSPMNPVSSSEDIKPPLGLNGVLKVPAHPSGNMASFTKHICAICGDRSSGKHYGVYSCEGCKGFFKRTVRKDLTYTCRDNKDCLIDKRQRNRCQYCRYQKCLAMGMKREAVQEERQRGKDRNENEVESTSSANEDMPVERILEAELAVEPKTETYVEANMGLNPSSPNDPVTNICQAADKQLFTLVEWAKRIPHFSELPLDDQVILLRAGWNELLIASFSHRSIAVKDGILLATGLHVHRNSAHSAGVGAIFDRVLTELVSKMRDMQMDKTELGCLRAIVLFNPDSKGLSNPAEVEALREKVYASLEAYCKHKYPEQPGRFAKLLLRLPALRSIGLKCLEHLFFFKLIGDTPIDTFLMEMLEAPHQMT

[6] = target: Thyroid hormone receptor beta (Homo sapiens) (UniProt P10828); assay: qHTS assay for small molecule agonists of thyroid hormone receptor beta signaling (AID 588545)
Sequence of Thyroid hormone receptor beta (Homo sapiens) (P10828 whole entry, looked up): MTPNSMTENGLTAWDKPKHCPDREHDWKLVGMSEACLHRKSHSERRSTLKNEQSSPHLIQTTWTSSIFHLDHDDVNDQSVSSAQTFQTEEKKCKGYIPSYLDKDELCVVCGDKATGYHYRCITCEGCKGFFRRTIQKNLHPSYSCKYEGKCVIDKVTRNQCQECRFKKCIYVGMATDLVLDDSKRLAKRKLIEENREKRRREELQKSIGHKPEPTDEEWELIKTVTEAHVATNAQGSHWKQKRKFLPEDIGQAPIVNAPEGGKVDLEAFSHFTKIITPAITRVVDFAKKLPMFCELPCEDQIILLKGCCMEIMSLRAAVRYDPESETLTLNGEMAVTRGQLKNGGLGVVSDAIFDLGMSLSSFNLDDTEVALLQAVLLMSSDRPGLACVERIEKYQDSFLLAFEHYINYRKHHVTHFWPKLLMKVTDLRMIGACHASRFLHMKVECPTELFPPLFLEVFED
Method in brief: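 Compounds were tested as agonists in TR-UAS-bla-GripTite HEK 293 cells. After 18 hrs at 37 C, CCF4 substrate was added and fluorescence read after 2 hrs at room temperature.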

[7] = qHTS assay for small molecule antagonists of retinoid X receptor alpha signaling (AID 588546; active = well fitted inhibition curve with a large enough effect in the signal ratio, with a control signal flat, not every such curve was filed as active; the % refers to the signal ratio;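 note: cells stimulated with 9-cis-retinoic acid as agonist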); conditions: HEK293T RXRa-UAS-bla, beta-lactamase ratio, antagonist mode; measured here: W530 green channel, cytotoxicity proxy
Method in brief: (§1)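 Beta-lactamase reporter inhibition, read as CCF4 fluorescence ratio (ex 405, em 460/530 nm) after 2 h at RT. HEK293T UAS-bla cells, 2500/well, were stimulated with 9-cis-RA at 500 or 100 nM final alongside test compound for 18 h at 37 C.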

[8] = target: Retinoic acid receptor RXR-alpha (Homo sapiens) (UniProt P19793); assay: as above; conditions: HEK293T RXRa-UAS-bla, beta-lactamase ratio, antagonist mode
Method in brief: as §1

[9] = qHTS assay for small molecule activators of the p53 signaling pathway (AID 651743; active = well fitted activation curve with a large enough effect in the signal ratio, not every such curve was filed as active; the % refers to the signal ratio; note: series mostly up to about 92 µM); conditions: HCT-116 p53RE-bla, beta-lactamase FRET ratio, 16 h; activation: stronger effect = higher value
Method in brief: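 Following 16 hours of compound exposure at 37 C, HCT-116 cells bearing the p53RE-bla reporter were loaded with LiveBLAzer B/G FRET substrate for 2 hours at room temperature and fluorescence intensity was recorded.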

[10] = qHTS assay for small molecule activators of the nuclear factor-kappa B (NF-kB) signaling pathway (AID 651749; active = well fitted activation curve with a large enough effect in the signal ratio; the % refers to the signal ratio; note: series mostly up to about 77 µM); conditions: NF-kB-bla ME-180 cells, beta-lactamase FRET ratio, 16 h; activation: stronger effect = higher value
Method in brief: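 In this qHTS format, compounds acting as activators increase NF-kB-driven beta-lactamase in ME-180 cells, measured as disrupted FRET after 16 hr exposure at 37C and 5% CO2.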

[11] = qHTS assay for environmental chemicals that activate the Aryl hydrocarbon Receptor (AhR) signaling pathway (AID 651777; active = well fitted curve in the direction sought with a large enough effect; an effect the other way counts as inactive or inconclusive; note: nearly all actives have a fitted effect of over 15% in size); conditions: 1A2-DRE human hepatoma cells, luciferase, 24 h; activation: stronger effect = higher value
Method in brief: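 Concentration–response screening used 1,200 1A2-DRE cells per well, 24 hr compound exposure (37 C, 5% CO2), and One-Glo luminescence as the AhR-driven CYP1A2 reporter signal.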

[12] = target: Peroxisome proliferator-activated receptor alpha (Homo sapiens) (UniProt Q07869); assay: qHTS assay for small molecule agonists of the peroxisome proliferator-activated receptor alpha (PPARalpha) signaling pathway (AID 651778; active = well fitted curve in the direction sought with a large enough effect; an effect the other way counts as inactive or inconclusive); conditions: PathHunter PPARalpha complementation, chemiluminescence, 6 h; max response: stronger effect = higher value
Sequence of Peroxisome proliferator-activated receptor alpha (Homo sapiens) (Q07869 whole entry, looked up, the tested form may be a part): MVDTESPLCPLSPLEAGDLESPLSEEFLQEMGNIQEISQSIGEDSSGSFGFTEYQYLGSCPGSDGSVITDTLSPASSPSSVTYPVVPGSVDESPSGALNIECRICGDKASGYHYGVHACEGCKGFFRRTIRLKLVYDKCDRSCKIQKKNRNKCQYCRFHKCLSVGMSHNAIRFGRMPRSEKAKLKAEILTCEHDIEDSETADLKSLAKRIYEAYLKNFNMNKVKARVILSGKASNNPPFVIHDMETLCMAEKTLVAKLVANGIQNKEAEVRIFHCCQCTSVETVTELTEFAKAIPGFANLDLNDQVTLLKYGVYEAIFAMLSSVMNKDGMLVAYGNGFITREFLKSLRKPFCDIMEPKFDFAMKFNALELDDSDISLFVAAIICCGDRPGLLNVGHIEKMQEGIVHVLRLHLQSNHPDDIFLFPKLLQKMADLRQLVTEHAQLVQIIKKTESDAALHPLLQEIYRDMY
Method in brief: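 Enzyme-fragment complementation assay in which ligand-bound PPARalpha translocates and forms an active enzyme that generates chemiluminescence. Cells were plated overnight, exposed to compound for 6 hr at 37 C, and then given detection reagent for 60 min at room temperature.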

[13] = qHTS assay for small molecule agonists of the antioxidant response element (ARE) signaling pathway measured by Nrf2-dependant transcriptional activity (AID 720636; active = well fitted curve in the direction sought with a large enough effect in the repeat runs; an effect the other way counts as inactive or inconclusive;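 note: HepG2 cells with an ARE-driven luciferase reporter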)
Method in brief: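 Attachment 6 hr at 37 C, then compound versus DMSO vehicle for 16 hr in ARE-luc HepG2 cells (1% dialyzed FBS); luminescence recorded 30 min after ONE-Glo addition at room temperature.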

[14] = qHTS assay for small molecule agonists of the antioxidant response element (ARE) signaling pathway measured by Nrf2-dependant transcriptional activity - cell viability counter screen (AID 720653; active = well fitted curve in the direction sought with a large enough effect in the repeat runs; an effect the other way counts as inactive or inconclusive); conditions: ARE-bla HepG2 viability, CellTiter-Glo ATP luminescence, 16 h; max response: stronger effect = lower value
Method in brief: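 ARE-bla HepG2 cells treated with compounds for 16 h at 37C; this counter screen measures viability as intracellular ATP by CellTiter-Glo luminescence after 30 min at room temperature.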

[15] = qHTS assay for cell viability of HEK293 cells (AID 743288; active = well fitted curve in the direction sought with a large enough effect; an effect the other way counts as inactive or inconclusive; note: nearly all actives have a fitted effect of over 50% in size); conditions: ATP luminescence (CellTiter-Glo), 18 h; max response: stronger effect = lower value
Method in brief: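 Quantitative high-throughput screen: compounds were pinned onto parental HEK293 cells (2,000 per well) after a minimum 5 h settling at 37 C, incubated 18 h at 37 C, and intracellular ATP measured by luciferase luminescence.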

[16] = qHTS assay for cell viability of the p53RE-bla HCT-116 cell line (AID 743292; active = well fitted curve in the direction sought with a large enough effect; an effect the other way counts as inactive or inconclusive; note: nearly all actives have a fitted effect of over 55% in size)
Method in brief: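 Compound-exposed HCT-116 (p53RE-bla) cells, 4,000 per well, were kept 16 h at 37 C following a 5 h preincubation. Cell number was estimated from total ATP by CellTiter-Glo luminescence read after 30 min at room temperature.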

[17] = target: Peroxisome proliferator-activated receptor delta (Homo sapiens) (UniProt Q03181); assay: qHTS assay for small molecule agonists of peroxisome proliferator-activated receptor delta signaling (AID 588534)
Sequence of Peroxisome proliferator-activated receptor delta (Homo sapiens) (Q03181 whole entry, looked up): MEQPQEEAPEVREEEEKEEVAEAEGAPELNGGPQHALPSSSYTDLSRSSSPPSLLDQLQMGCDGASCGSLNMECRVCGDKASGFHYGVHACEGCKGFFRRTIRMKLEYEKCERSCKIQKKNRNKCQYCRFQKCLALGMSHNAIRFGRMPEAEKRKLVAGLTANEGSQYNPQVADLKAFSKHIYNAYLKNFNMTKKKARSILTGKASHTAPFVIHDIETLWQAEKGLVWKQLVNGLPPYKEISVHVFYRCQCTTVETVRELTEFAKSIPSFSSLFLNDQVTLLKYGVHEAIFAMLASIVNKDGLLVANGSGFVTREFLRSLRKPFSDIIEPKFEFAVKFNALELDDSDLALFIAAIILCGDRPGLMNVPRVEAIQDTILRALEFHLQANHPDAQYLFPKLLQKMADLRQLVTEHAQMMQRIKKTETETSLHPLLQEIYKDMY
Method in brief: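 Agonist-mode qHTS; reporter cells, 5 hrs 37 C pre-incubation; compound titration, 18 hrs 37 C; CCF4 dye, 2 hrs RT; fluorescence read. EC50/efficacy via Hill fit.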

[18] = target: Vitamin D3 receptor (Homo sapiens) (UniProt P11473); assay: qHTS assay for small molecule antagonists of vitamin D receptor signaling (AID 588541);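 note: receptor activated by calcitriol during compound treatment; series mostly up to about 77 µM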
Sequence of Vitamin D3 receptor (Homo sapiens) (P11473 whole entry, looked up): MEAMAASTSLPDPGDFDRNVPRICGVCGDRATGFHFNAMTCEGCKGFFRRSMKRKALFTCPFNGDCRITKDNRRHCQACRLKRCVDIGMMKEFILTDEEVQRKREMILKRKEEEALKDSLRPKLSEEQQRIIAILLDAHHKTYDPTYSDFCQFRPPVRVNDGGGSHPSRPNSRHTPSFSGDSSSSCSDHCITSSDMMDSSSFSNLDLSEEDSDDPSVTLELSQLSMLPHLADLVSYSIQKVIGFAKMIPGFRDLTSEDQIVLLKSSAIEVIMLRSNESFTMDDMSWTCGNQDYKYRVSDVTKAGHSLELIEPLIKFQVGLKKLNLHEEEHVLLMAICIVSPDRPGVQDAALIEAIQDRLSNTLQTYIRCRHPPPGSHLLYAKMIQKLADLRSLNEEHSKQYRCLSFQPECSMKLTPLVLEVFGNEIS
Method in brief: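 VDR-UAS-bla HEK293T cells in 2% charcoal-stripped FBS were stimulated with 1-alpha,25-dihydroxyvitamin D3 (3 nM final) plus compound for 16 h at 37 C. The beta-lactamase CCF4 readout was normalized to 50 nM agonist and DMSO, and Hill fits gave IC50.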

[19] = target: Nuclear receptor subfamily 1 group I member 2 (Rattus norvegicus) (UniProt Q9R1A7); assay: qHTS assay for small molecule activators of the rat pregnane X receptor (rPXR) signaling pathway (AID 651751; call rule not given here); conditions: rPXR reporter cells, luciferase (One-Glo), 24 h
Sequence of Nuclear receptor subfamily 1 group I member 2 (Rattus norvegicus) (Q9R1A7 whole entry, looked up): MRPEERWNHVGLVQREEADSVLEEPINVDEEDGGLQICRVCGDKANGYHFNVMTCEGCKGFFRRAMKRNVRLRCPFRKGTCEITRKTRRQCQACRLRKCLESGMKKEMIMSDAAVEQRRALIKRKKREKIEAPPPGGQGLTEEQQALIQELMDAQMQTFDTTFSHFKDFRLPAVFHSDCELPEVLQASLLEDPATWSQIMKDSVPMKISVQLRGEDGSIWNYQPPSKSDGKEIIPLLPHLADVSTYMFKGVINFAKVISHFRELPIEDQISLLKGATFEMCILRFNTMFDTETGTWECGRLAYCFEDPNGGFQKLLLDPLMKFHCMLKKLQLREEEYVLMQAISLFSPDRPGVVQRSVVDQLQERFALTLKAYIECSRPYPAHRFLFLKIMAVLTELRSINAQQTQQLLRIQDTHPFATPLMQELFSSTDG

[20] = target: Vitamin D3 receptor (Homo sapiens) (UniProt P11473); assay: qHTS assay for small molecule agonists of vitamin D receptor signaling (AID 588543)
Method in brief: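 qHTS in agonist mode: compound titrations stimulate a VDR-driven β-lactamase reporter in HEK293T cells over 16 h at 37 °C. Response normalized to 50 nM 1α,25-dihydroxyvitamin D3 = 100%, DMSO = 0%; Hill fitting gives EC50 and maximal response.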

SMILES	Potency [1]	Potency [2]	activation [3]	Potency [4]	Potency [5]	Potency [6]	max response [7]	max response [8]	activation [9]	activation [10]	activation [11]	max response [12]	Potency [13]	max response [14]	max response [15]	Potency [16]	outcome [17]	Potency [18]	max response [19]	outcome [20]
O=S1OC[C@@H]2[C@H](CO1)[C@@]1(Cl)C(Cl)=C(Cl)[C@]2(Cl)C1(Cl)Cl (some centres undefined)	inactive	inactive	-18.2% (inactive) and -5.58% (inactive)	inactive	inactive	inactive	9.73% and 12.8%	-70.2% (inactive) and -50.2% (inactive)	-3.81% (inactive) and -3.84% (inactive)	0.712% (inactive) and 0.812% (inactive)	0.042% (inactive) and 0.216% (inactive)	-0.211% (inactive) and 0.181% (inactive)	inactive	-3.19% (inactive) and 3.58% (inactive)	-26.6% (inactive) and -23.3% (inactive)	inactive	–	–	–	–
CCOP(=O)(SC(C)CC)SC(C)CC (centres undefined)	inactive	inactive	-2.32% (inactive)	inactive	inactive	inactive	-3.17%	-13.8% (inactive)	-0.0138% (inactive)	-1.37% (inactive)	0.937% (inactive)	-1.1% (inactive)	inactive	-6.4% (inactive)	-14% (inactive)	inactive	inactive	inactive	4.1% (inactive)	–
CCOC1Oc2ccc(OS(C)(=O)=O)cc2C1(C)C (centres undefined)	inactive	inactive	–	inactive	inactive	inactive	-7.46%	-7.44% (inactive)	–	0.657% (inactive)	1.08% (inactive)	-0.11% (inactive)	–	-22.7% (inactive)	-23.7% (inactive)	inactive	inactive	inactive	11.5% (inactive)	inactive
CCOP(=O)(OCC)SCSC(C)(C)C	inactive	inactive	-2.2% (inactive)	inactive	inactive	inactive	-15.4%	-1.69% (inactive)	-4.41% (inactive)	-3.03% (inactive)	-0.964% (inactive)	0.241% (inactive)	inactive	4.97% (inactive)	-8.78% (inactive)	inactive	inactive	inactive	1.41% (inactive)	inactive
CCNC(=O)NC(=O)/C(C#N)=N/OC	inactive	inactive	3.07% (inactive)	inactive	inactive	inactive	-2.66%	12.8% (inactive)	–	–	0.625% (inactive)	0.388% (inactive)	inactive	-0.764% (inactive)	-16.3% (inactive)	inactive	inactive	inactive	–	inactive
